In assay [1] the target is human Vasopressin 1A Receptor (V1A), AVPR1A (gene 552) (UniProt P37288). The experiment in a line: NVS_GPCR_hV1A: NovaScreen (NVS) G Protein-Coupled Receptor Assay for human Vasopressin 1A Receptor (V1A) (AID 2283284). The gist of the method: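 Cell-free radioligand displacement on human platelet preparations, 1.5 h incubation, filter-based scintillation counting. Chemicals first tested in duplicate at 25 uM; actives then run in concentration-response up to 50 uM, loss of signal fitted against DMSO.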

The subject of assay [2] is rabbit Platelet Activating Factor Receptor (PAF), gene 100354046. Put plainly: NVS_GPCR_rabPAF: NovaScreen (NVS) G Protein-Coupled Receptor Assay for rabbit Platelet Activating Factor Receptor (PAF) (AID 2283287). The gist of the method: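 Rabbit platelet membrane preparation; radioligand displacement read by filter-based scintillation counting 1 h after dosing, loss of signal versus DMSO. Primary screen in duplicate at 25 uM, actives followed up in concentration series.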

Assay [3] has as its target guinea pig Bradykinin Receptor B2 (BK2), BDKRB2 (gene 100135486) (UniProt O70526). The experiment in a line: NVS_GPCR_gBK2: NovaScreen (NVS) G Protein-Coupled Receptor Assay for guinea pig Bradykinin Receptor B2 (BK2) (AID 2283292). The method in brief:
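Radioligand displacement on guinea pig ileum membranes for 1 h, read by filter-based scintillation counting; loss of signal relative to DMSO. Compounds were screened in duplicate at 25 uM, and those passing the threshold were retested in concentration-response up to 50 uM.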

The target of assay [4] is guinea pig Serotonin, 5-Hydroxytryptamine Receptor 4 (5HT4), HTR4 (gene 100135548) (UniProt O70528). The experiment in a line: NVS_GPCR_g5HT4: NovaScreen (NVS) G Protein-Coupled Receptor Assay for guinea pig Serotonin, 5-Hydroxytryptamine Receptor 4 (5HT4) (AID 2283294). The method in brief:
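Guinea pig striatal membranes; radioligand competitive displacement, filtration and scintillation counting after 1 h. Primary screen in duplicate at 25 uM; actives then tested in concentration series; loss of binding signal fitted relative to DMSO.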

Assay [5] concerns the target rat Adrenergic Receptor, Alpha 2 (Adra2), Non-selective Binding, Adra2a (gene 25083) (UniProt P22909). The experiment in a line: NVS_GPCR_rAdra2_NonSelective: NovaScreen (NVS) G Protein-Coupled Receptor Assay for rat Adrenergic Receptor, Alpha 2 (Adra2), Non-selective Binding (AID 2283299). The gist of the method:
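Rat cortical membranes, radioligand competitive displacement read by filter-based scintillation counting 1.25 hours after dosing. Primary screen in duplicate at 25 uM; actives followed up in concentration series.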

Assay [6] deals with human Opioid Receptor Delta 1 (Opiate D1), OPRD1 (gene 4985) (UniProt P41143). The experiment in a line: NVS_GPCR_hOpiate_D1: NovaScreen (NVS) G Protein-Coupled Receptor Assay for human Opioid Receptor Delta 1 (Opiate D1) (AID 2283280). The gist of the method:
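Radioligand displacement on membranes from CHO cells expressing the receptor, read by filter scintillation counting 1 h after dosing. Duplicate single-point screen at 25 uM, then concentration series for actives; loss of signal versus DMSO.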

The target in assay [7] is rat Adrenergic, Alpha 1, Non-selective Receptor (Adra1), Adra1a (gene 29412) (UniProt P43140). The experiment in a line: NVS_GPCR_rAdra1_NonSelective: NovaScreen (NVS) G Protein-Coupled Receptor Assay for rat Adrenergic, Alpha 1, Non-selective Receptor (Adra1) (AID 2283289). The method in brief: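 Rat forebrain membranes; radioligand displacement read by filter-based scintillation counting 1 h after dosing. Primary screen in duplicate at 25 uM; hits (e.g. ≥30% inhibition) rerun as concentration–response to 50 uM max. Fitted versus DMSO.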

The target of assay [8] is rat Neurokinin-1 Receptor (NK1), Tacr1 (gene 24807) (UniProt P14600). The experiment in a line: NVS_GPCR_rNK1: NovaScreen (NVS) G Protein-Coupled Receptor Assay for rat Neurokinin-1 Receptor (NK1) (AID 2283309). The method in brief:
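Rat submaxillary gland membranes; radioligand displacement read by filter-based scintillation counting after 1 h. Primary screen in duplicate at 25 uM; actives retested in concentration series; loss of binding fitted versus DMSO.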

Assay [9] concerns the target human Thromboxane A2 Receptor (TXA2), TBXA2R (gene 6915) (UniProt P21731). The experiment in a line: NVS_GPCR_hTXA2: NovaScreen (NVS) G Protein-Coupled Receptor Assay for human Thromboxane A2 Receptor (TXA2) (AID 2283282).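 Also: actives reduce bound radioligand signal relative to DMSO baseline.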 The gist of the method: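 Cell-free radioligand binding with human platelet-derived receptor; 1 h after dosing, filter-based scintillation counting, loss of signal vs DMSO. Primary screen in duplicate at 25 uM.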

Assay [10] relates to 5-hydroxytryptamine receptor 2C (pig). Put plainly: NVS_GPCR_p5HT2C: NovaScreen (NVS) G Protein-Coupled Receptor Assay for pig Serotonin, 5-Hydroxytryptamine Receptor 2C (5HT2C) (AID 2283288). The method in brief:
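Pig choroid plexus membranes; radioligand competitive binding, filter-based scintillation counting, read 1 h after dosing. Primary screen in duplicate at 25 uM; actives then run as concentration series; loss of signal versus DMSO baseline.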

Assay [11] deals with Metabotropic glutamate receptor 1 (Rattus norvegicus) (UniProt P23385). The experiment in a line: NVS_GPCR_rmMGluR1: NovaScreen (NVS) G Protein-Coupled Receptor Assay for rat Glutamate Metabotropic Receptor 1 (MGluR1) (AID 2283305). The gist of the method:
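Rat cerebellum membrane preparation, radioligand displacement binding read by filter-based scintillation counting 1 hour after dosing. Initial duplicate single-point screen at 25 uM, then concentration-response up to 50 uM; loss of signal versus DMSO baseline scored.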

The target in assay [12] is rat Serotonin, 5-Hydroxytryptamine Receptor 1 (5HT1), Non-Selective Binding, Htr1a (gene 24473) (UniProt P19327). Put plainly: NVS_GPCR_r5HT1_NonSelective: NovaScreen (NVS) G Protein-Coupled Receptor Assay for rat Serotonin, 5-Hydroxytryptamine Receptor 1 (5HT1), Non-Selective Binding (AID 2283286). The gist of the method:
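Rat cortical membranes, radioligand displacement, 1 h incubation, read by filter scintillation. Primary screen in duplicate at 25 uM. Hits (e.g. ≥30% inhibition) went to concentration-response up to 50 uM, fitted as loss of binding versus DMSO.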

The target in assay [13] is rat Gamma-Aminobutyric Acid Type B Receptor (GABBR), Gabbr1 (gene 81657) (UniProt Q9Z0U4). Put plainly: NVS_GPCR_rGABBR: NovaScreen (NVS) G Protein-Coupled Receptor Assay for rat Gamma-Aminobutyric Acid Type B Receptor (GABBR) (AID 2283301). The method in brief: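 Radioligand displacement on rat cortical membranes, 1 h, filter-based scintillation counting. Primary screen at 25 uM in duplicate; compounds passing threshold re-tested in concentration-response up to 50 uM; loss of binding fitted against DMSO.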

In assay [14] the target is human Purinergic Receptor P2Y, P2RY1 (gene 5028) (UniProt P47900). Put plainly: NVS_GPCR_hPY2: NovaScreen (NVS) G Protein-Coupled Receptor Assay for human Purinergic Receptor P2Y (AID 2283281). The method in brief: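 Cell-free radioligand binding using U937-derived protein, 1 h after dosing, filter-based scintillation counting. Screened in duplicate at 25 uM; actives rerun as concentration-response up to 50 uM; loss of signal versus DMSO.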

SMILES strings stand for the structures. Inconclusive results are not listed. Active and inactive are the calls of the source. The calls were made as follows: active = hit-call score of the fitted dose curve at least 0.9, where 1 is the maximum; inconclusive = response in the unintended direction; inactive = score below 0.9.

rat Adrenergic, Alpha 1, Non-selective Receptor (Adra1), Adra1a (gene 29412), sequence (P43140 whole entry, looked up): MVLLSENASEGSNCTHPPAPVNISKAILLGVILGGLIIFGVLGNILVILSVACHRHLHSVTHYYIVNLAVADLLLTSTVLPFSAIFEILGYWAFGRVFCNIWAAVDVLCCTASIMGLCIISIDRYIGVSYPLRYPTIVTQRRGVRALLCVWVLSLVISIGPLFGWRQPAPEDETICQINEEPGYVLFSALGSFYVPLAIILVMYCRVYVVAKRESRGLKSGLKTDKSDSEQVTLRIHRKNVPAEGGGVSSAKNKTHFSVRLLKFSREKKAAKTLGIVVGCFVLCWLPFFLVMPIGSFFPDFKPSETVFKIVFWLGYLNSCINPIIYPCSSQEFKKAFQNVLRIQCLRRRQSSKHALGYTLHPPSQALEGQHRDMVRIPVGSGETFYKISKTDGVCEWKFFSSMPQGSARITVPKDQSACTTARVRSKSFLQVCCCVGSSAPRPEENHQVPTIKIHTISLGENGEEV
human Vasopressin 1A Receptor (V1A), AVPR1A (gene 552), sequence (P37288 whole entry, looked up): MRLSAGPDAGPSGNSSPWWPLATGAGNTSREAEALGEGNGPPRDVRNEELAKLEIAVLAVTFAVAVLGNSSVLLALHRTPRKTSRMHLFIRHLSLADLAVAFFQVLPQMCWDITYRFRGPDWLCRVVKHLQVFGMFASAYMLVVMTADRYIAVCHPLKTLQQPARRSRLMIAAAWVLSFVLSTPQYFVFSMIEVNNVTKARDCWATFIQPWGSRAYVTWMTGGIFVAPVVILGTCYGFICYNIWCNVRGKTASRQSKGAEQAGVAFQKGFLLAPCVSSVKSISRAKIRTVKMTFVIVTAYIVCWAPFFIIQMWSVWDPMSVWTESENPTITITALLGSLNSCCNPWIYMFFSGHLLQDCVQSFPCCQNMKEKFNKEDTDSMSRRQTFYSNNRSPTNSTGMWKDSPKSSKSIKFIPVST
human Opioid Receptor Delta 1 (Opiate D1), OPRD1 (gene 4985), sequence (P41143 whole entry, looked up): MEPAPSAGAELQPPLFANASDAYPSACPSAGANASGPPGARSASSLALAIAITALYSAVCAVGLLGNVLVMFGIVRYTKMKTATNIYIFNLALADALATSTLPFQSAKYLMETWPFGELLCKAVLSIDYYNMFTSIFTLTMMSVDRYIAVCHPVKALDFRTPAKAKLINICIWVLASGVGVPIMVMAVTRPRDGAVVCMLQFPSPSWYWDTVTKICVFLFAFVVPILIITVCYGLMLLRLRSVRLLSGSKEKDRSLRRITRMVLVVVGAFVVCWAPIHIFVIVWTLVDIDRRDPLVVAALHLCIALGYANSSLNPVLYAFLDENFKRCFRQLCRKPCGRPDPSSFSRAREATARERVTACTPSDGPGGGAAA
Metabotropic glutamate receptor 1 (Rattus norvegicus), sequence (P23385 whole entry, looked up): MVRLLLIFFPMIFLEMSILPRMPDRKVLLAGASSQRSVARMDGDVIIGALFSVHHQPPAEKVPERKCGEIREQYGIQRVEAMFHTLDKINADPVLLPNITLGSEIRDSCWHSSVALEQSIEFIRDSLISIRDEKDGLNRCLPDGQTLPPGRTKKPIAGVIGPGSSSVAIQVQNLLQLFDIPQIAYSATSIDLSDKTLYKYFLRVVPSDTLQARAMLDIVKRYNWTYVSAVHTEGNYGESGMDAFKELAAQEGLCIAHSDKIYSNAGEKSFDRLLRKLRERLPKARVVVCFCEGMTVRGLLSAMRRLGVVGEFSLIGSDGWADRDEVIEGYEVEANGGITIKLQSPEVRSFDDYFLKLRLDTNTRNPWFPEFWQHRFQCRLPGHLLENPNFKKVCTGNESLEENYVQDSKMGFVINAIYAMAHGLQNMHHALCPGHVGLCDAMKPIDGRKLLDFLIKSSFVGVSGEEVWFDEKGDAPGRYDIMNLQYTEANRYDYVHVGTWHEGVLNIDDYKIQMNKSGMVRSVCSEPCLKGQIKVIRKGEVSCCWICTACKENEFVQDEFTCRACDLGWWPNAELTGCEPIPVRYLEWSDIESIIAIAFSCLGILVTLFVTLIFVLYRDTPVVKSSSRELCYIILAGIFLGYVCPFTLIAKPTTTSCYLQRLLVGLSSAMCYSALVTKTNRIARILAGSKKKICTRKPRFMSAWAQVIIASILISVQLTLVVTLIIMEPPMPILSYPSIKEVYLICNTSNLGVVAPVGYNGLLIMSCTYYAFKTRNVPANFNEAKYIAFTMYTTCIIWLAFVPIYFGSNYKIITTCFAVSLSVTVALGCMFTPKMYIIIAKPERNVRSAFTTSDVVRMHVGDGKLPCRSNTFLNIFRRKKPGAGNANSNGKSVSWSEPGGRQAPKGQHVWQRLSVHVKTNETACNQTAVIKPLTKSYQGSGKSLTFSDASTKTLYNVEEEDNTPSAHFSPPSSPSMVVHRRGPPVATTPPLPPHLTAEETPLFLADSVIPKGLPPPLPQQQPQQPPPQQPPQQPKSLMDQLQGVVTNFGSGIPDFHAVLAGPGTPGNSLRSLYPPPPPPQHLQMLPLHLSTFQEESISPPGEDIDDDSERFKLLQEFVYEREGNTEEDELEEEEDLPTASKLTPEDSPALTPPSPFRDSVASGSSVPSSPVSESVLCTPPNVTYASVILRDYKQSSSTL
guinea pig Serotonin, 5-Hydroxytryptamine Receptor 4 (5HT4), HTR4 (gene 100135548), sequence (O70528 whole entry, looked up): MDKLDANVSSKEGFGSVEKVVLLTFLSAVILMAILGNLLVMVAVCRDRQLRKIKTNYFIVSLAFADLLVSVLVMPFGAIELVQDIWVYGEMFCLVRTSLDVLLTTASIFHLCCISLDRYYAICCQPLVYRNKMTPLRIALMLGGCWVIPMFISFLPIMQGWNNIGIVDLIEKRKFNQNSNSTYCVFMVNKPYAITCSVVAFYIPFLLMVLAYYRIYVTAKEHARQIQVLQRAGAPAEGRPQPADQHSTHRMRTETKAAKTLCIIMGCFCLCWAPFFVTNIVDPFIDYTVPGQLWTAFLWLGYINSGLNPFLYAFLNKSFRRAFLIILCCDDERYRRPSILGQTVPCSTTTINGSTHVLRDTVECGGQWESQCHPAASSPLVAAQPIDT
rat Neurokinin-1 Receptor (NK1), Tacr1 (gene 24807), sequence (P14600 whole entry, looked up): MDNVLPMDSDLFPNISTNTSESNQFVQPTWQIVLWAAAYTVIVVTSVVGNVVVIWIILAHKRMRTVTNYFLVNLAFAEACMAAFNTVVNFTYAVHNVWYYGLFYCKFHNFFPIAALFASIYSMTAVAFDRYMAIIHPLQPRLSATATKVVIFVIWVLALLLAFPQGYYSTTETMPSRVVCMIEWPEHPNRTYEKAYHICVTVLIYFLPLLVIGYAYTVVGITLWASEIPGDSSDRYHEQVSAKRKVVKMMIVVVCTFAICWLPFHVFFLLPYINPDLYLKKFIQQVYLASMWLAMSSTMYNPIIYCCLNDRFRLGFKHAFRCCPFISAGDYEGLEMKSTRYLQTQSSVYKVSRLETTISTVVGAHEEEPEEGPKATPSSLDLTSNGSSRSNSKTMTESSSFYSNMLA
rat Adrenergic Receptor, Alpha 2 (Adra2), Non-selective Binding, Adra2a (gene 25083), sequence (P22909 whole entry, looked up): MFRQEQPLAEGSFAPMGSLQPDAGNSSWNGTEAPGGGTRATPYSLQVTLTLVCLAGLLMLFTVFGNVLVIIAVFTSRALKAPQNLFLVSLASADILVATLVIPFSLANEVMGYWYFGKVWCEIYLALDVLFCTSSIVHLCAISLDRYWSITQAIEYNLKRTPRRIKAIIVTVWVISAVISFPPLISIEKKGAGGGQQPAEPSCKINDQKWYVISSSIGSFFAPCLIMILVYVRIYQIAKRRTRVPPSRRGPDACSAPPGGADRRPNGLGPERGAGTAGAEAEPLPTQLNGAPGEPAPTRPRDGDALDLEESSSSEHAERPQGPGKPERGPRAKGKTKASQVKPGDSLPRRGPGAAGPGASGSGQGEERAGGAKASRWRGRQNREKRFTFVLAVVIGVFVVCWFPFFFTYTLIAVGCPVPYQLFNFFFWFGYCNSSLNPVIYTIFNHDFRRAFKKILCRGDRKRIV
rat Serotonin, 5-Hydroxytryptamine Receptor 1 (5HT1), Non-Selective Binding, Htr1a (gene 24473), sequence (P19327 whole entry, looked up): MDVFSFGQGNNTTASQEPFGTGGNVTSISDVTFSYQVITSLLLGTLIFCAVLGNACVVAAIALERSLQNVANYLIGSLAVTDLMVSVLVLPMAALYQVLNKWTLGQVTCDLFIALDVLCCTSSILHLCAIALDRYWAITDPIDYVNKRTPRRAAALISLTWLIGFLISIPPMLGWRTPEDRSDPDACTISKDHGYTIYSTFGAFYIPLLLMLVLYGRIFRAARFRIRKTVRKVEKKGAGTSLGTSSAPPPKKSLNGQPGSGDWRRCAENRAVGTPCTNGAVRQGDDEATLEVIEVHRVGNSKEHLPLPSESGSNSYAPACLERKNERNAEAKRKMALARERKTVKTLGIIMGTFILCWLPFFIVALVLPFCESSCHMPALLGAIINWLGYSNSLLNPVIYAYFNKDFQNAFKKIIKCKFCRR
guinea pig Bradykinin Receptor B2 (BK2), BDKRB2 (gene 100135486), sequence (O70526 whole entry, looked up): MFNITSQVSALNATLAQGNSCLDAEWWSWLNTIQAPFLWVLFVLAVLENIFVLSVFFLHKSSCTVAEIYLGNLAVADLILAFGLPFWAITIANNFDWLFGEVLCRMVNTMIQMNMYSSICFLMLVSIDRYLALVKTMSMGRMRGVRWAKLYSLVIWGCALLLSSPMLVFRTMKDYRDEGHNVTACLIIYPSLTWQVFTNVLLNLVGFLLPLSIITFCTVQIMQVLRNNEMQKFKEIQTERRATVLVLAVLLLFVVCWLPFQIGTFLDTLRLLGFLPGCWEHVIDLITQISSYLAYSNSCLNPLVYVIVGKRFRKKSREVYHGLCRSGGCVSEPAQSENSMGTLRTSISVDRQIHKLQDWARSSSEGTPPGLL
human Thromboxane A2 Receptor (TXA2), TBXA2R (gene 6915), sequence (P21731 whole entry, looked up): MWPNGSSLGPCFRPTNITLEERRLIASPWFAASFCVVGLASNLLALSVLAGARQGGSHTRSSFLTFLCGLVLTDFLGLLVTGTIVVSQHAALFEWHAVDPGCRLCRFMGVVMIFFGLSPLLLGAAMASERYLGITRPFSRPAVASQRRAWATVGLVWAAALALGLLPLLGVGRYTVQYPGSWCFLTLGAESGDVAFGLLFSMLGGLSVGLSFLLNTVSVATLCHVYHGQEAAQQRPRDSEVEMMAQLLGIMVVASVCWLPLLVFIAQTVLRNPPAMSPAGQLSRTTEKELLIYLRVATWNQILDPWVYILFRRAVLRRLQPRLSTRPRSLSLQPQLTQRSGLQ

A word on the AC50: it is the midpoint of the concentration-response curve, whichever way the signal moves. As to `S=C([S-])NCCNC(=S)[S-].[Mn+2]`, the call in assay [1], in [2] and in [5] was inactive. The figures for the AC50 in [3] and in assay [4] were 30.5 µM (active) and 25 µM (active), respectively. As to `CCC(O)=C1C(=O)CC(C(=O)O)CC1=O` (stereo unspecified), in assay [2], the compound was classed as inactive. For `Oc1ccc(C(c2ccc(O)cc2)C(Cl)(Cl)Cl)cc1`, the AC50 in assay [6] was 5.12 µM (active); in assay [4], 2.7 µM (active); in assay [8], 39.4 µM (active). In addition, the outcome in [7] was inactive.

`CN(C)C(=O)Nc1ccc(Cl)c(Cl)c1`: the AC50 in [9] is 9.69 µM (active). As to `O=C(c1ccc(O)cc1O)c1ccc(O)cc1O`, the AC50 in assay [6] is 18.5 µM (active); in assay [10] it was 17.4 µM (active). Also, in assay [11], the outcome was inactive. On to `COC(=O)c1cccc(C)c1S(=O)(=O)NC(=O)Nc1nc(OCC(F)(F)F)nc(N(C)C)n1`, for which the AC50 in assay [1] is 1.32 µM (active). As to `COC(=O)CSc1cc(N=c2sc(=O)n3n2CCCC3)c(F)cc1Cl`, the outcome in [12] and in assay [7] was inactive. For the compound `COC(=O)c1ccccc1S(=O)(=O)NC(=O)Nc1nc(OC(F)F)cc(OC(F)F)n1`, in assay [13], the outcome was inactive.

For the compound `C[C@]12CC[C@@H]3c4ccc(O)cc4C[C@@H](CCCCCCCCCS(=O)CCCC(F)(F)C(F)(F)F)[C@H]3[C@@H]1CC[C@@H]2O` (stereo partly specified), the compound was classed as inactive in assay [8]. With `CCCCOCCOCCOCc1cc2c(cc1CCC)OCO2`, the result in [11] was inactive.

In the case of `COC(=O)c1ccc(CNS(C)(=O)=O)cc1S(=O)(=O)NC(=O)Nc1nc(OC)cc(OC)n1`, the outcome in assay [7] was inactive. Turning to `CC(C)(C)[C@@H](O)[C@@H](Cc1ccc(Cl)cc1)n1cncn1`, the compound was classed as inactive in assay [2].

Regarding `CC(C)CCCCCCc1ccc(O)cc1`, the outcome in [6] was inactive. Consider `CC(=O)S[C@@H]1CC2=CC(=O)CC[C@]2(C)[C@H]2CC[C@@]3(C)[C@@H](CC[C@@]34CCC(=O)O4)[C@H]12`, for which the concentration at half-maximal activity (AC50) in [6] was 4.42 µM (active).

As for `O=C(O)c1ccccc1`, the compound was called inactive in [14] and in assay [1].

Values taken from PubChem BioAssay (EPA / NIEHS).
